# The campaign covered roughly 39,000 compounds. About 1,500 (3.8%) were called active. This excerpt belongs to a sample that is enriched for actives.
# System: HSkMC (human skeletal muscle cells)
# Assay: cytotoxicity call (relative viability < 0.9)
# Conditions: 10 µM
row,Structure (SMILES),cytotoxicity call
1,Cc1ccc(S(=O)(=O)N(c2cccc(-n3cc(CCC(=O)NO)nn3)c2)S(=O)(=O)c2ccc(C)cc2)cc1,active
2,Cc1ccc(S(=O)(=O)Nc2ccc3c(c2)CC(=O)N([C@@H](C)CO)C[C@H](C)[C@H](CN(C)Cc2ccc(C(F)(F)F)cc2)O3)cc1,active
3,O=C(C[C@H]1C[C@H]2c3cc(NS(=O)(=O)c4ccccc4)ccc3O[C@H]2[C@H](CO)O1)NCC(F)(F)F,inactive
4,Cc1ccc(S(=O)(=O)Nc2ccc3c(c2)C(=O)N([C@H](C)CO)C[C@@H](C)[C@H](CN(C)C(=O)Nc2ccc(F)cc2)OCCCC[C@H](C)O3)cc1,active
5,C[C@H](CO)N1C[C@H](C)[C@H](CN(C)CC2CCCCC2)OCCCC[C@H](C)Oc2ccc(NS(=O)(=O)c3ccc(Cl)cc3)cc2C1=O,inactive
6,O=C(O)CCNC(=O)c1ccccc1 [listing 1 of 2 here],inactive
7,Cc1ccc(S(=O)(=O)Nc2ccc3c(c2)C(=O)N([C@H](C)CO)C[C@@H](C)[C@H](CN(C)Cc2ccc(-c4ccccc4)cc2)O3)cc1,inactive
8,O=C(C[C@@H]1C[C@@H]2c3cc(NC(=O)c4ccc5c(c4)OCO5)ccc3O[C@@H]2[C@H](CO)O1)NCc1ccc(Oc2ccccc2)cc1,active
9,CC(C)c1cc(C(C)C)c(CC(=O)NS(=O)(=O)Oc2c(C(C)C)cccc2C(C)C)c(C(C)C)c1,active
10,CN1C(=O)c2cc(NC(=O)Nc3ccccc3F)ccc2OC[C@@H]2O[C@H](CC(=O)NCc3ccc(-c4ccccc4)cc3)CC[C@H]21,inactive
11,C[C@@H]1CN([C@@H](C)CO)S(=O)(=O)c2ccc(C#Cc3ccccc3F)cc2O[C@H]1CN(C)C(=O)c1ccc2c(c1)OCO2,active
12,C[C@@H]1CCCCO[C@@H](CN(C)Cc2ccc(Cl)c(Cl)c2)[C@@H](C)CN([C@@H](C)CO)C(=O)c2cc(NS(=O)(=O)c3ccc(Cl)cc3)ccc2O1,active
13,COc1ccc(CN(C)C[C@@H]2OCCCC[C@@H](C)Oc3ccc(NC(=O)NC(C)C)cc3C(=O)N([C@H](C)CO)C[C@H]2C)cc1,inactive
14,O=C(Nc1ccc(C(F)(F)F)cc1)Nc1ccc2c(c1)[C@@H]1C[C@@H](CC(=O)N3CCc4ccccc4C3)O[C@H](CO)[C@@H]1O2,inactive
15,O=C(C[C@H]1CC[C@@H]2[C@H](COC[C@H](O)CN2Cc2ccccc2F)O1)N[C@H]1CCN(Cc2ccccc2)C1,inactive
16,Cc1noc(C)c1NC(=O)N(C)C[C@H]1Oc2ccc(NC(=O)CCCN(C)C)cc2C(=O)N([C@@H](C)CO)C[C@H]1C,inactive
17,C[C@@H]1CN([C@H](C)CO)C(=O)c2cc(NC(=O)Nc3ccc(C(F)(F)F)cc3)ccc2O[C@H]1CN(C)C(=O)Nc1cccc2ccccc12,inactive
18,O=C(c1ccccc1O)N1CCOCC1,inactive
19,O=C1CN(S(=O)(=O)Cc2ccccc2)C[C@H]2[C@H](c3ccc(C#Cc4ccc(F)cc4)cc3)[C@H](CO)N12,active
20,Nc1ncnc2c1ncn2C1OC(COP(=O)(O)OP(=O)([O-])OP(=O)([O-])O)C(O)C1O.[Na+].[Na+] (stereo not given),inactive
21,COc1ccc(CN(C)C[C@H]2OCCCC[C@H](C)Oc3ccc(NC(=O)Nc4cccc5ccccc45)cc3C(=O)N([C@@H](C)CO)C[C@@H]2C)cc1,inactive

row,Structure (SMILES),cytotoxicity call
1,CC(=O)NCC(=O)N1CCC2(CC1)CN(c1cnn(C)c1)C(=O)CO2,inactive
2,C[C@H](CO)N1C[C@H](C)[C@H](CN(C)Cc2ccc(-c3ccccc3)cc2)OCc2ccccc2-c2c(n(C)c3ccccc23)C1=O,active
3,C[C@@H]1CN([C@H](C)CO)C(=O)c2cccc(NC(=O)Nc3ccccc3)c2O[C@H]1CN(C)Cc1ccc(Oc2ccccc2)cc1,inactive
4,CCCN(C)C[C@@H]1OCCCC[C@@H](C)Oc2ccc(NC(=O)Nc3ccc(OC)cc3)cc2C(=O)N([C@H](C)CO)C[C@@H]1C,inactive
5,CC(C)NC(=O)N(C)C[C@@H]1Oc2ccc(NC(=O)Cc3ccccc3)cc2C(=O)N([C@@H](C)CO)C[C@H]1C,inactive
6,O=C(N[C@H](c1ccc(F)cc1)c1ccc2ccccc2n1)C1CCN(Cc2cccc(C(F)(F)F)c2)CC1,active
7,C[C@@H]1CN([C@H](C)CO)C(=O)c2cccc(NC(=O)Nc3ccc(F)cc3)c2O[C@H]1CN(C)Cc1ccc(Cl)c(Cl)c1,active
8,COc1ccc(NC(=O)N2CCCCN3[C@H](COCCN(C)C)[C@H](c4ccc(C#Cc5ccccc5)cc4)[C@@H]3C2)cc1,active
9,Cc1ccc(S(=O)(=O)Nc2ccc3c(c2)C(=O)N([C@H](C)CO)C[C@H](C)[C@@H](CN(C)S(C)(=O)=O)O3)cc1,inactive
10,O=C(N[C@@H](c1ccc(-c2ccccc2)cc1)c1cnccn1)C1CCN(CCOc2ccc(F)cc2)CC1,inactive
11,C[C@@H]1CN([C@@H](C)CO)C(=O)c2cc(-c3cccc(C(=O)N(C)C)c3)cnc2O[C@@H]1CN(C)C(=O)Cc1ccccn1,inactive
12,O=C(O)CCNC(=O)c1ccccc1 [listing 2 of 2 here],inactive
13,C[C@@H]1CN([C@@H](C)CO)C(=O)c2cc(NC(=O)NC3CCCCC3)ccc2O[C@@H](C)CCCCO[C@@H]1CN(C)Cc1ccccc1,inactive
14,CC(C)NC(=O)N(C)C[C@H]1Oc2ccc(NC(=O)CCCN(C)C)cc2C(=O)N([C@H](C)CO)C[C@@H]1C,inactive
15,O=C(C[C@@H]1C[C@H]2c3cc(NS(=O)(=O)c4ccc(F)cc4)ccc3O[C@H]2[C@H](CO)O1)NCCN1CCCCC1,inactive
16,c1ccc2c(c1)[nH]c1ncccc12,inactive
17,C[C@@H]1CN([C@@H](C)CO)C(=O)c2cccc(NC(=O)Nc3ccc(C(F)(F)F)cc3)c2O[C@H]1CN(C)Cc1ccc(C(=O)Nc2ccccc2N)cc1,inactive
18,Cn1cnc(S(=O)(=O)N2C[C@@H](O)COC[C@@H]3O[C@H](CC(=O)NCc4cccc(F)c4)CC[C@H]32)c1,inactive
19,C[C@H](CO)N1C[C@H](C)[C@@H](CN(C)Cc2ccc(C(F)(F)F)cc2)Oc2ccc(NC(=O)Nc3ccccc3)cc2C1=O,inactive
20,CO[C@@H]1CN(C)C(=O)c2ccc(NS(C)(=O)=O)cc2OC[C@@H](C)N(S(C)(=O)=O)C[C@H]1C,inactive
